Measurements from PubChem BioAssay (Tox21).
Activity calls are given as the source filed them. Calls follow the shape of the dose curve; as a rule, active = well fitted curve in the direction sought with a large enough effect in the repeat runs; inconclusive = weak or mixed curves; inactive = flat fitted curve, though single readings scatter.

Test: qHTS assay to test for compound auto fluorescence at 460 nm (blue) in HEK293 cells (AID 720678)
Conditions: blue autofluorescence 405/460 nm; series mostly up to 91.3 µM
Text: National Center for Advancing Translational Sciences [NCATS]
NIH Chemical Genomics Center [NCGC]
U.S. Environmental Protection Agency [EPA]
National Institutes of Environmental Health Sciences [NIEHS]
National Toxicology Program [NTP]
U.S. Food and Drug Administration [FDA]
Compound auto fluorescence often interferes with screening of the compound library against various biological targets and signaling pathways. Some of these compounds may have fluorophoric properties. Such properties may interfere with the assay outputs resulting in false positives and/or negatives. To decrease such complications and ensure the compound activities are relevant in terms of biological response, the Tox21 10K compound library was screened for auto fluorescence.
From the fluorophores used as reporter signals in our screening assays, the auto fluorescence equivalencies of compounds against three fluorophores have been evaluated: Triamterene, Fluorescein and Rose Bengal sodium for blue, green and red fluorescence, respectively. The fluorescence intensities were measured using Excitation/Emission wavelengths at 405/460nm, 485/535nm and 540/590nm for blue, green and red labels, respectively. This assay includes the blue fluorescence data.
Tox21 Assay Protocol Summary:
2,000 HEK293 cells in 5 uL of culture medium containing 10% dialyzed FBS per well were dispensed into black wall/clear bottom 1536-well plates using a Multidrop Combi Dispenser (Thermo Scientific). The assay plates were incubated for 4-5 hr at 37C to allow cell attachment to the well bottom, followed by the transfer of 23 nL compound or DMSO vehicle by a pintool work station (Kalypsys, San Diego, CA). After the assay plates were incubated overnight at 37C and 5% CO2, fluorescence intensities in the assay plates were measured by an Envision (PerkinElmer, Shelton, CT) plate reader using three labels for measuring blue, green and red fluorescence at […] 460, 535 and 590nm respectively.

SMILES | outcome
CCCCCCCCCC | inactive
O=S1(=O)CC=CC1 | inactive
CC(C)c1ccc(S(=O)(=O)O)cc1 | inactive
CCCSc1ccc2nc(NC(=O)OC)[nH]c2c1 | inactive
CCCCC(CC)COC(=O)CCCCC(=O)OCC(CC)CCCC (stereo not given) | inactive
CCCCCCCCCCCCCCO | inactive
Nc1ccccc1[N+](=O)[O-] | inactive
CCCCC(CC)COC(=O)C(C#N)=C(c1ccccc1)c1ccccc1 (stereo not given) | inactive
CN(C)CCC(c1ccccc1)c1ccccn1 (stereo not given) | inactive
O=C(Oc1ccccc1)c1ccccc1 | inactive
O=C(O)c1ccc(C(=O)O)cc1 | inactive
O=C(O)[C@H](O)[C@@H](O)[C@H](O)[C@H](O)CO | inactive
COS(C)(=O)=O | inactive
CN(C)CCOCCN(C)C | inactive
CCCCCCOCCO | inactive
FC(F)(F)c1ccc(Cl)c(Cl)c1 | inactive
O=C=NCCCCCCN=C=O | inactive
OCc1cccnc1 | inactive
C#C[C@]1(O)CC[C@H]2[C@@H]3CCC4=CC(=O)CC[C@@H]4[C@H]3CC[C@@]21C | inactive
Cc1cccnc1 | inactive

SMILES | outcome
CCCC(C)=O | inactive
CCCCCC1=CCCC1=O | inactive
Cc1occc(=O)c1O | inactive
C[Si](O[Si](C)(C)C)O[Si](C)(C)C | inactive
CCCCCCCCCCCCOCCO | inactive
Cc1ccc(S(N)(=O)=O)cc1 | inactive
O=S(=O)(O)c1ccc2ccccc2c1 | inactive
OCCOCCOCCO | inactive
C=C(C)C(=O)OCCOCCOCCOC(=O)C(=C)C | inactive
C=C(C)C(=O)O[C@H]1C[C@@H]2CC[C@@]1(C)C2(C)C | inactive
CCc1ccc(CCOc2ccc(CC3SC(=O)NC3=O)cc2)nc1 (stereo not given) | inactive
OCCOCCN1CCN(C2=Nc3ccccc3Sc3ccccc32)CC1 | inactive
CCCCC(CC)CO (stereo not given) | inactive
CSCCC=O | inactive
CC1=C(C)S(=O)(=O)CCS1(=O)=O | inactive
COc1ccc(NC(C)=O)cc1N | inactive
CCCCCC/C(C=O)=C\c1ccccc1 | inactive
O=C(OCCOCCOC(=O)c1ccccc1)c1ccccc1 | inactive
C#CCN(C)Cc1ccccc1 | inactive
Nc1cc([N+](=O)[O-])ccc1O | inactive
